Compound activity (PubChem)
Only some compounds are listed: those with a hit (about 6.8% of all), similar ones and a draw of the others.
T cruzi growth-1 = inhibitors of T. cruzi proliferation; inhibition, % at 8.34 µM; T. cruzi beta-gal in NIH3T3, GalScreen luminescence, 90 h; AID 624255; actives 5.9% (n = 77,000);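 active = mean inhibition above about 93%, with at least 55% of replicates each passing it, limit read from the data, passing the limit was not always enough; inconclusive = only one of those two conditions holds; inactive = neither condition holds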
C diff growth = C. difficile growth inhibition; actives 0.25% (n = 86,000); Clostridium difficile clinical isolate growth, OD600, 24 h; stronger effect = lower value; AID 1259249; growth activity, negative = inhibition, % at 16 µg/mL (by protocol);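 active = mean growth activity at or below -80% and every replicate also at or below -80%; inconclusive = mean at or below -80% but some replicate above -80%; inactive = mean growth activity above -80%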
Pf Dd2 inh = blocks growth of Plasmodium falciparum Dd2 parasites; P. falciparum Dd2 growth, SYBR Green, 72 h; stronger effect = lower value; activity change, % at 10 µM; actives 2.3% (n = 94,000); in the data active = activity change below about -80%; inconclusive = no clear call, values can overlap the other calls
T cruzi growth-2 = Trypanosoma cruzi proliferation inhibition. shares compounds with T cruzi growth-1. T. cruzi beta-gal in NIH3T3, GalScreen luminescence, 90 h. inhibition, % at 8.35 µM. actives 72% (n = 5,600);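 active = mean replicate inhibition above about 95% and at least 55% of replicates individually reaching it, limit read from the data; inconclusive = only one of the two criteria is met; inactive = neither criterion is met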
T cruzi growth-3 = inhibitors of T. cruzi proliferation. T. cruzi beta-gal in NIH3T3, GalScreen luminescence, 90 h. shares compounds with T cruzi growth-1. actives 21% (n = 5,600). inhibition, % at 2.09 µM;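 active = mean inhibition above about 95%, with at least 55% of replicates also reaching it, limit read from the data; inconclusive = meets just one of the two conditions; inactive = meets neither condition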
3T3 cytotox = NIH/3T3 (mouse) viability loss. shares compounds with T cruzi growth-1. NIH/3T3 viability, CellTiter-Glo ATP luminescence, 90 h. cytotoxicity (signal decrease), % at 8.35 µM. actives 14% (n = 5,600);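 active = mean signal decrease across replicates above about 35% based on untreated-well scatter, with enough replicates individually passing, limit read from the data; inconclusive = no rule stated though some were filed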
NIH3T3 tox 2 = kills mouse NIH/3T3 fibroblasts; actives 56% (n = 5,600); shares compounds with T cruzi growth-1; NIH/3T3 viability, CellTiter-Glo ATP luminescence, 90 h; inhibition, % at 24.9 µM;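 active = mean loss of cell viability signal at or above a set limit, and enough replicates individually reaching it; inconclusive = meets only the mean limit or only the replicate share; inactive = meets neither condition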
Large screens that a line does not name were inactive (follow-up assays come after a bar, where shown).

CNC[C@H]1OCc2cnnn2CCCC(=O)N([C@@H](C)CO)C[C@H]1C	T cruzi growth-1 120 | T cruzi growth-2 inactive | T cruzi growth-3 inactive | 3T3 cytotox inactive | NIH3T3 tox 2 inactive
C[C@@H]1CCCCO[C@H](CN(C)C(=O)Nc2ccc3c(c2)OCO3)[C@H](C)CN([C@@H](C)CO)C(=O)c2cc(NS(=O)(=O)c3ccc(Cl)cc3)ccc2O1	T cruzi growth-1 inconclusive | T cruzi growth-2 102.0 | T cruzi growth-3 inactive | 3T3 cytotox inactive | NIH3T3 tox 2 inactive
O=C(NC[C@@H]1CC[C@@H]2[C@@H](CN2Cc2cccc(Cl)c2)O1)C1CC1	none (no result: T cruzi growth-1)
C[C@H](CO)N1C[C@H](C)[C@@H](CN(C)C(=O)Nc2cccc3ccccc23)OCCCC[C@H](C)Oc2ccc(NC(=O)Cc3ccccc3)cc2C1=O	Pf Dd2 inh inconclusive
O=C(c1cccc(F)c1)N1CC(=O)N2[C@H](C1)[C@H](c1ccc(/C=C/c3ccccc3)cc1)[C@@H]2CO	none (no result: T cruzi growth-1)
Cc1ccc(S(=O)(=O)N(C)C[C@H]2OCCCC[C@@H](C)Oc3ccc(NC(=O)c4ccccc4)cc3C(=O)N([C@@H](C)CO)C[C@H]2C)cc1	none (no result: C diff growth)
O=C(C[C@H]1CC[C@H]2[C@@H](COC[C@H](O)CN2C(=O)Nc2ccc(C(F)(F)F)cc2)O1)NCC1CCCCC1	none (no result: T cruzi growth-1)
COCC(=O)Nc1ccc2c(c1)C(=O)N(C)[C@H]1CC[C@H](CC(=O)NCC(F)(F)F)O[C@@H]1CO2	none
C[C@@H]1CN([C@H](C)CO)C(=O)c2cc(NC(=O)c3ccncc3)ccc2O[C@@H](C)CCCCO[C@H]1CN(C)C(=O)Nc1cccc2ccccc12	none
Cc1ccc(S(=O)(=O)Nc2ccc3c(c2)C(=O)N([C@H](C)CO)C[C@H](C)[C@H](CN(C)C(=O)C2CCCCC2)OCCCC[C@H](C)O3)cc1	none
O=C(C1CC1)N1CCCCN2[C@H](C1)[C@H](c1ccc(C#CC3CC3)cc1)[C@@H]2CO	none
C[C@@H]1CN([C@H](C)CO)C(=O)c2cccc(NC(=O)c3ccc(-c4nccs4)cc3)c2O[C@H]1CN(C)C(=O)Nc1ccccc1	none
COCC(=O)N1CC2(CN(C(=O)NC(C)C)C2)c2c(n(C)c3cc(OC)ccc23)[C@H]1CO	none (no result: T cruzi growth-1)
COc1ccccc1S(=O)(=O)N(C)C[C@H]1Oc2cc(/C=C/c3ccccc3)ccc2S(=O)(=O)N([C@H](C)CO)C[C@@H]1C	T cruzi growth-1 131.2, Pf Dd2 inh -87.9 | T cruzi growth-2 106.3 | T cruzi growth-3 97.1 | 3T3 cytotox inactive | NIH3T3 tox 2 25.5
CN1c2ccc(-c3cccc(C#N)c3)cc2[C@@H]2[C@@H](CCN2S(=O)(=O)c2ccccc2)[C@H]1CO	T cruzi growth-1 97 | T cruzi growth-2 98 | T cruzi growth-3 109 | 3T3 cytotox 52 | NIH3T3 tox 2 76
Cc1ccccc1-c1ccc([C@@H]2[C@@H](CO)N3CCCCN(C(=O)Nc4ccccc4)C[C@@H]23)cc1	none
C[C@@H]1CCCCO[C@H](CN(C)S(=O)(=O)c2ccc(Cl)cc2)[C@@H](C)CN([C@H](C)CO)C(=O)c2cc(NC(=O)Nc3ccc(C(F)(F)F)cc3)ccc2O1	T cruzi growth-1 112.0 | T cruzi growth-2 102.0 | T cruzi growth-3 108.0 | 3T3 cytotox inactive | NIH3T3 tox 2 31.4
C[C@@H]1CCCCO[C@H](CN(C)C(=O)C2CCCCC2)[C@H](C)CN([C@@H](C)CO)C(=O)c2cc(NS(C)(=O)=O)ccc2O1	T cruzi growth-1 100 | T cruzi growth-2 inactive | T cruzi growth-3 inactive | 3T3 cytotox inactive | NIH3T3 tox 2 inactive
COc1ccc(-c2ccc([C@H]3[C@H]4CN(C(=O)c5ccc(F)cc5)CCCCN4[C@H]3CO)cc2)cc1	none
COCCNC(=O)C[C@H]1C[C@H]2c3cc(NC(=O)CC4CC4)ccc3O[C@H]2[C@@H](CO)O1	none
Cn1cnc(S(=O)(=O)N2CC[C@@H]3[C@H](CO)Nc4ccc(C#Cc5ccccc5)cc4[C@@H]32)c1	none
CNC[C@@H]1OCCCC[C@H](C)Oc2ccc(NS(=O)(=O)c3ccc(C)cc3)cc2C(=O)N([C@@H](C)CO)C[C@H]1C	none
COc1ccc(C#Cc2cnc3c(c2)C(=O)N([C@@H](C)CO)C[C@@H](C)[C@H](CN(C)CC2CCCC2)O3)cc1	T cruzi growth-1 111 | T cruzi growth-2 99 | T cruzi growth-3 inactive | 3T3 cytotox 118 | NIH3T3 tox 2 104
